Reference: PubChem BioAssay AID2314 (National Center for Advancing Translational Sciences (NCATS), 2010)
In all, about 300,000 compounds went through this assay and about 37,000 (12%) were called active. The sample as a whole holds a higher share of actives than the screen did. Values without a mark were called inactive. Rule as the data show it: active = max response mostly above about 13% (no sharp cut-off); inactive = mostly below about 14%.

assay: Cycloheximide Counterscreen for Small Molecule Inhibitors of Shiga Toxin; conditions: cell reporter, cycloheximide protein synthesis inhibition counterscreen; hits give high values; also: read at 38.3 µM for the half of the compounds with a filed dose; 0% is about no effect

Compound	max response
N=C1C(c2nc3ccccc3[nH]2)=C(O)CN1NC(=O)c1c[nH]c2ccccc12	6.82%
COCCn1c(SCC(=O)Nc2nc(C)cs2)nnc1C(C)C	-4.2%
Cc1ccc(-c2nc(COC(=O)c3c(C)noc3C)cs2)cc1	73.1% (active)
COc1ccc(C(=O)NC2CC2)cc1OC1CCN(C/C=C/c2ccccc2)CC1	2.49%
CC1(c2cccc([N+](=O)[O-])c2)CC(C)(C)N(C(=O)c2ccccc2)c2ccccc21 (centres undefined)	4.81%
COc1ccc(C2=NN(C(=O)c3ccccc3C(=O)O)C(c3ccccc3O)C2)cc1 (centres undefined)	40.6% (active)
C=CCNC(=O)COc1coc(CN2CCN(Cc3ccccc3)CC2)cc1=O	-1.91%
Cn1c(CNC(=O)c2ccccc2F)nnc1SCc1ccc(F)cc1	6.96%
CN1C(=O)C2(OCCCO2)c2cc(Cl)ccc21	0.948%
CCOC(=O)N1CCN(c2c(NCCN3CCN(c4ccccc4F)CC3)c(=O)c2=O)CC1	-2.33%
O=C(/C=C/c1ccco1)NC(=S)Nc1ccccc1Br	21% (active)
CCc1cccc(NC(=O)CCC(=O)O)c1	-2.1%
O=C(Nc1ccc(N2CCOCC2)nc1)c1c(F)cccc1F	47.6% (active)
COc1cccc(NC(=O)N2C3CCCC2CC(NC(C)=O)C3)c1 (centres undefined)	-3.34%
Cc1cccc2c1N(CCOc1ccccc1)C(=O)C2=O	8.28%
Cc1ccc(-c2csc(N3CCN(c4cc5c(cc4Cl)nc(-c4ccncc4)n5CCOCCO)CC3)n2)cc1	-1.79%
CN(C)c1nc(N)nc(CSc2nnnn2-c2cccc3ccccc23)n1	-1%
COc1ccc(S(=O)(=O)NNC(=O)Nc2ccc(C)cc2)c(OC)c1	0.87%
COCCN1CCN(C(=O)c2cc(COc3ccc(F)cc3Cl)on2)CC1	20.2% (active)
CC(C)Cc1cc(C(=O)Nc2cc(Br)ccc2O)no1	31.8% (active)
C#CCNC(=O)C1=C[C@@H](c2ccccc2)[C@H](CCCO)[C@@H](OCC)O1	0.207%
Oc1c(Cl)cc(Cl)cc1/C=N/c1ncn[nH]1	-3.31%
CCN(CC)S(=O)(=O)c1ccc(NC(=O)c2cnc(C)cn2)cc1	0.654%
O=C(Cc1cccs1)N(CC1CCCO1)C1(C(=O)NC2CCCCC2)CCCCC1 (centres undefined)	-1.59%
CC(C)NC(=O)CSc1ccccc1C(=O)NCc1ccc2c(c1)OCO2	3.57%
Cc1ccccc1C(=O)NC(=S)Nc1ccc(N2CCN(C(=O)c3ccccc3)CC2)cc1	-3.14%
COC(=O)c1cccc(NS(C)(=O)=O)c1	-1.63%
COc1ccc(C(=O)NNC(=S)NC(=O)c2ccccc2[N+](=O)[O-])cc1	2.1%
COC(=O)c1ccc(CSc2ccc3nnc(-c4ccccc4)n3n2)o1	15.3%
